An excerpt weighted towards active compounds, which were near 2.8% of everything screened.
HIF-2a inh = blocks HIF-2a reporter activity; AID 624352; 786-0 RCC cells HIF-2a reporter, luciferase luminescence, overnight; inhibition, % at 18.8 µM; 0.72% of 360,000 active;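 active means inhibition of the luminescence signal of 40% or more relative to plate controls, in a single-dose primary screen at 18.75 µM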
Peg3 prom inh = reduces Peg3 promoter-driven luciferase expression in HeLa; inhibition, % at 20 µM; HeLa PEG-Prom luciferase reporter, luminescence, overnight; 1.7% of 360,000 active;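 active means inhibition of at least 50% at 20 µM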
KKLEB cytotox = counter-screen for CF NF-kB inhibitors: cytotoxicity | KKLEB CF airway cells viability, ATPlite luminescence, overnight; active compounds read low; cells stimulated with P. aeruginosa culture filtrate | activity change (cytotoxicity), % at 5 µM | 0.36% of 360,000 active | AID 602141;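 active means corrected activity change at or below -50% at 5 µM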
CF NFkB inh = blocks PAF-induced NF-kB reporter in cystic fibrosis cells | KKLEB NF-kB-GFP reporter, GFP fluorescence overnight | inhibition, % at 5 µM | 0.86% of 360,000 active | AID 588850;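 active means at least 50% inhibition at 5 µM, scaled per plate between neutral and stimulator controls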;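 further: PAF is a Pseudomonas aeruginosa culture filtrate used as stimulus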
MITF TRPM1 inh = MITF TRPM1 promoter inhibition in SK-MEL-5 cells | SK-MEL-5 TRPM1 promoter luciferase, 24 h | inhibition, % at 12.5 µM | 0.83% of 330,000 active;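 active means mean inhibition across replicates of 60% or more, whatever share of single replicates reaches that level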
Beta2AR agonist = human beta-2 adrenergic receptor agonism by FAP | response, % (test concentration not listed) | P07550 | Am2.2-beta2AR cells, FAP receptor internalization, flow cytometry | 0.43% of 340,000 active | AID 504454;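 active means response above a set limit, near 3 SD of response in nonfluorescent compounds, cut at about 42% in these data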
Target sequence (P07550 whole entry, looked up): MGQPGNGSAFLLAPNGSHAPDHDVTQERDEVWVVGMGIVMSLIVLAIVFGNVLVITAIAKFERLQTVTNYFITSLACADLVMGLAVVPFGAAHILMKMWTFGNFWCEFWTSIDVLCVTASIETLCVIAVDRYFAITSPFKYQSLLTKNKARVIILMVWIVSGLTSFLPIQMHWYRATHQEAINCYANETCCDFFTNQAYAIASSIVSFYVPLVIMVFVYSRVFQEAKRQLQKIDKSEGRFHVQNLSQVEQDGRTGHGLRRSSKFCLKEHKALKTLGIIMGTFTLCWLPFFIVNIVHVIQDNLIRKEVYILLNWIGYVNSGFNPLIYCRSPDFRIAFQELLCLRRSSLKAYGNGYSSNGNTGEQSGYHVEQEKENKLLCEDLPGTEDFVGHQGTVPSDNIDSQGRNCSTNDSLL
Large screens that a line does not name were inactive.

O=c1c2ccccc2oc2ccc(C#CC3(O)CCCCC3)cc12	KKLEB cytotox -57
CN(C)S(=O)(=O)c1cccc(NC(=S)Nc2cccc3cnccc23)c1	CF NFkB inh 73
COc1ccccc1C(=O)N1[C@@H](C(C)C)COc2cc(Br)ccc2S1(=O)=O	none
CC1=C(C(=O)N2CCOCC2)CC(CC(=O)NCc2ccco2)C(=O)N1Cc1ccccc1 (stereo unspecified)	none (no result: MITF TRPM1 inh, Beta2AR agonist)
CC(C)C[C@H]1CNC(=S)N1C[C@H]1CCCN1C[C@H](Cc1ccc(O)cc1)N1C[C@H](Cc2ccc(O)cc2)N(CCc2ccccc2)C1=S	Peg3 prom inh 93.7 (no result: MITF TRPM1 inh, Beta2AR agonist)
COC(=O)[C@]12CCCCC=C1N(Cc1cccc3ccccc13)C(=O)[C@H](CC(=O)N1CCN(C(=O)c3ccco3)CC1)C2	none (no result: Peg3 prom inh, KKLEB cytotox, CF NFkB inh, MITF TRPM1 inh, Beta2AR agonist)
Cc1ccc(NS(=O)(=O)c2ccc(C(=O)OCC(=O)NCC3CCCO3)cc2)cc1 (stereo unspecified)	none
Cc1ccc(NC(=O)CCCn2c(=O)[nH]c3ccsc3c2=O)cc1	none
CC(O)(c1cccc(F)c1)c1nc(-c2ccc3ccccc3c2)cs1 (stereo unspecified)	none (no result: MITF TRPM1 inh, Beta2AR agonist)
O=C(O)c1ccc(NC2=C/C(=N/S(=O)(=O)c3cccs3)c3ccccc3C2=O)cc1	CF NFkB inh 87.3 (no result: MITF TRPM1 inh, Beta2AR agonist)
C=CCN=C1NN=C(c2cc(C)n(CCOC)c2C)CS1	HIF-2a inh 46.7
Cc1ccc(-c2nc3ccccc3[nH]2)cc1NC(=O)c1sc2cc(Cl)ccc2c1Cl	Peg3 prom inh 82.8
OC1(c2ccccc2)CCN(Cc2ccccc2)CC1	none
OCCNc1ncnc2c1ncn2[C@H]1CN(C2CCCC2)C[C@@H](CO)O1	none (no result: MITF TRPM1 inh, Beta2AR agonist)
COc1cc(-c2nc(C(=O)NCC3CCCO3)cc3c2[nH]c2ccccc23)cc(OC)c1OC (stereo unspecified)	Peg3 prom inh 57
CCN1CCN(c2ccc(S(=O)(=O)N3CCCCC3)cc2NC(=O)/C=C/c2ccc(Cl)cc2)CC1	Peg3 prom inh 84.6, MITF TRPM1 inh 89.1
COC(=O)Cn1cc(/C=N/NC(=O)COc2cccc3cccnc23)c2ccccc21	Beta2AR agonist 48
CC1(C)CC(NC(=O)c2ccc(Cl)c(S(=O)(=O)N(Cc3ccccc3)c3ccccc3)c2)CC(C)(C)N1	Peg3 prom inh 107, MITF TRPM1 inh 92
CCN1/C(=C/c2ccc3ccccc3[n+]2CC)C=Cc2ccccc21	HIF-2a inh 66, Peg3 prom inh 87, MITF TRPM1 inh 102
O=C(CCCCCN1C(=O)c2ccccc2C1=O)Nc1ccccc1	none
NC(=O)c1cccc(-c2ccnc3c2CC(C(=O)Nc2ccc(Cl)cc2)O3)c1 (stereo unspecified)	none (no result: MITF TRPM1 inh, Beta2AR agonist)
CCOC(=O)C=C1CCN(c2ncc(C(F)(F)F)cc2Cl)CC1	none
O=C(CSc1nnc(-c2ccccc2F)n1C1CCCCC1)Nc1cc(C(=O)O)ccc1Cl	none (no result: MITF TRPM1 inh)
Cc1ccc(-c2nc(-c3ccccc3)no2)c(Cl)c1	HIF-2a inh 61, KKLEB cytotox -80
CCCCNC(=O)C[C@@H]1C[C@@]2(C(=O)OCC)CCCC=C2N(Cc2ccccc2)C1=O	none (no result: Peg3 prom inh, KKLEB cytotox, CF NFkB inh, MITF TRPM1 inh, Beta2AR agonist)
CCC(C)[C@H]1CNC(=O)C(=O)N1CC(C)(C)C (stereo partly specified)	none (no result: Peg3 prom inh, KKLEB cytotox, CF NFkB inh, MITF TRPM1 inh, Beta2AR agonist)
COc1ccc(CC(N)c2csc(NC(=O)c3cccc(OC(F)(F)F)c3)n2)cc1 (stereo unspecified)	Peg3 prom inh 94 (no result: MITF TRPM1 inh, Beta2AR agonist)
O=C(C1CCN(c2ncnc3c2nc2n3CCCCC2)CC1)N1CCN(c2cccc(Cl)c2)CC1	Peg3 prom inh 60
COc1cccc(-c2nc3c(c(SCC(=O)N4CCOCC4)n2)Cc2c(CO)cnc(C)c2O3)c1	Peg3 prom inh 59
O=C(O)c1cccc(N/N=C/c2ccc(OC(F)(F)F)cc2)c1	MITF TRPM1 inh 74
CC(C)n1cc(/C=C/c2cc[n+](C)cc2)c2ccccc21	MITF TRPM1 inh 63
O=[N+]([O-])c1ccccc1S(=O)NCc1c(Cl)cccc1Cl (stereo unspecified)	none (no result: MITF TRPM1 inh, Beta2AR agonist)
COc1ccccc1-n1cc([C@@H]2C[C@H]3CN(c4ccccc4)C(=O)[C@]34CCCN24)cn1	Peg3 prom inh 97.6, KKLEB cytotox -56.2, CF NFkB inh 85.8
COc1cc(-c2cc(NC=O)c3ncc(-c4ccc(C(C)=O)cc4)n3c2)ccc1O	none (no result: MITF TRPM1 inh, Beta2AR agonist)
COc1cc(C(CCN2CCCC(C)C2)c2c(OC)cc(OC)c3c(-c4ccccc4)cc(=O)oc23)cc(OC)c1OC (stereo unspecified)	Peg3 prom inh 87, MITF TRPM1 inh 90
O=C(/C(=C/O)N=Nc1ccccc1)c1ccncc1	none
CCOC(=O)c1cc(-c2cccc(O)c2)oc1C	none (no result: Peg3 prom inh, KKLEB cytotox, CF NFkB inh, MITF TRPM1 inh, Beta2AR agonist)
COCCCN1C(=O)C(CC(=O)NCc2cccc3ccccc23)CC(C(=O)N2CCCCCC2)=C1C (stereo unspecified)	none (no result: Peg3 prom inh, KKLEB cytotox, CF NFkB inh, MITF TRPM1 inh, Beta2AR agonist)

Bioassay records (PubChem)
